Experimental data published in the supplement of paper PMC8728848.
The sample as a whole holds a higher share of the strongest signals than the screen did.

These substances were tested on Fuc(a1-2)Gal(b1-3)GlcNAc(b1-3)GalNAc (assay: glycan array binding signal (z-score within array); higher = stronger binding). Conditions: glycan notation: IUPAC condensed, linker removed.
Method in brief: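 Columns mapping to the same glycan were averaged after glycan names were converted to IUPAC-condensed notation. The data come from 3228 arrays in the Consortium for Functional Glycomics database, limited to those with an available protein sequence. Binding is reported as a within-array Z-score averaged across arrays of one protein sequence and across linkers.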
With Epa22 the “glycan array binding signal (z-score)” value was -0.565.
In the case of BambL (Burhholderia ambifaria), Q0B4G1, the “glycan array binding signal (z-score)” value is reported as -0.211.
With “AgI/II Vhelical-GFP (Streptococcus mutans)” the “glycan array binding signal (z-score)” value was -0.178.
